{"source": "PubChem BioAssay (Tox21)", "note": "Values joined by “and” are separate entries in the source; they are usually repeats but may differ in a detail not shown here. Equal entries are not always repeated. Inconclusive results are not listed. Where a call stands in place of a potency, no number is given. A structure can be active in one record and inactive in another. Active and inactive are the calls of the source. Calls follow the shape of the dose curve; as a rule, active = well fitted inhibition curve with a large enough effect in the repeat runs; inconclusive = weak or mixed curves; inactive = no such curve, though single readings can be large or run the other way. Potency is read from the fitted curve at half-maximal effect."}
{"biological_target": "Cytochrome P450 2D6 (Homo sapiens) (UniProt P10635)", "sequence (P10635 whole entry, looked up)": "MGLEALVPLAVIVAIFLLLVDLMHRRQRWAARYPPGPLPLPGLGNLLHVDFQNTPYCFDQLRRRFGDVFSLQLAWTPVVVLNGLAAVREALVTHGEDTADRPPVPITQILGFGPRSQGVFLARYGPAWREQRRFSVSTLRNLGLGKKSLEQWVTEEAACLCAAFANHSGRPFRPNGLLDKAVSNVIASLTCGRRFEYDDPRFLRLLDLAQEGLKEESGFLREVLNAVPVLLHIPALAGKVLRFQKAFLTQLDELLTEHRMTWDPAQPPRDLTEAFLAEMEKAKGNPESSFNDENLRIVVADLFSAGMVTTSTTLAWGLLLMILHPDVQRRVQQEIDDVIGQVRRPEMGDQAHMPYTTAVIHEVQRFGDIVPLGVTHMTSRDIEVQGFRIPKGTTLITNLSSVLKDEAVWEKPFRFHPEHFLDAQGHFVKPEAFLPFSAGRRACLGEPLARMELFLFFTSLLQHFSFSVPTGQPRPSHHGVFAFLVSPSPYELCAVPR", "test": "Cytochrome P450 Family 2 Subfamily D Member 6 (CYP2D6) small molecule antagonists: luciferase reporter qHTS assay (AID 1671196); also: nearly all actives have a fitted effect of over 50% in size", "settings": "P450-Glo CYP2D6 enzyme assay, luciferin luminescence, 1 h; series mostly up to 115 µM", "from_the_text": "U.S. Tox21 Program National Center for Advancing Translational Sciences [NCATS] U.S. Environmental Protection Agency [EPA] National Institutes of Environmental Health Sciences [NIEHS] National Toxicology Program [NTP] U.S. Food and Drug Administration [FDA] Tox21 Assay Overview: Cytochrome P450 (CYP) enzymes are membrane-bound hemeproteins that play a key role in metabolism of drugs and xenobiotics. Evaluation of the effect of chemicals on CYP isozymes is useful to minimize the adverse drug reactions and toxicities in drug development process. Tox21 chemicals were tested for their effect on CYP enzyme activities by using P450-Glo (TM) screening systems (Promega Corporation, Madison, WI). These systems provide a luminescent method containing proluciferin substrates and are converted to luciferin products by CYP isozymes. The luciferin products formed are detected with a luciferin detection reagent, and the amount of light produced is proportional to CYP activity. P450-Glo (TM) CYP2D6 screening system (Catalog. No. V9890) was used to detect the compounds that interfere in CYP2D6 activity.\nTox21 Assay Protocol Summary: Two ul of enzyme-substrate mix was dispensed into medium binding white/solid 1536-well plates (Greiner Bio-One North America Inc., Monroe, NC) using a BioRaptr Flying Reagent Dispenser (FRD, Beckman Coulter, Brea, CA). […] The assay plates were incubated at room temperature for 10 min. Then 2 ul of NADPH regeneration solution was added to each well of the assay plates using an FRD and incubated at room temperature for 1 h. The reaction was stopped by adding 4 ul of detection reagent using an FRD and after 20 min incubation at room temperature the luminescence signal was measured using a ViewLux plate reader (Perkin Elmer, Shelton, CT). Data were expressed as relative luminescence units."}
{"smiles": "OCC(CO)(CO)CO", "Potency": "inactive"}
{"smiles": "COC(=O)OC", "Potency": "inactive"}
{"smiles": "CC(=O)OCCC(C)C", "Potency": "inactive"}
{"smiles": "C[Si](C)(C)N[Si](C)(C)C", "Potency": "inactive"}
{"smiles": "COc1ccc([C@@H]2CC(=O)c3c(O)cc(O[C@@H]4O[C@H](CO[C@@H]5O[C@@H](C)[C@H](O)[C@@H](O)[C@H]5O)[C@@H](O)[C@H](O)[C@H]4O)cc3O2)cc1OC", "Potency": "inactive"}
{"smiles": "Cc1cc(CC(=O)O)n(C)c1C(=O)c1ccc(Cl)cc1", "Potency": "inactive"}
{"smiles": "COc1ccc2cc3[n+](cc2c1OC)CCc1cc2c(cc1-3)OCO2", "Potency": "180 nM (active) and 2.19 µM (active)"}
{"smiles": "O=C(c1ccccc1)c1ccc(O)c(O)c1O", "Potency": "63.8 µM (active)"}
{"smiles": "CC(=O)CC(=O)N(C)C", "Potency": "inactive"}
{"smiles": "CN1Cc2c(N)cccc2C(c2ccccc2)C1", "note": "(stereo not given)", "Potency": "5.03 µM (active) and 12.3 µM (active)"}
{"smiles": "OCc1ccc(Cl)cc1Cl", "Potency": "inactive"}
{"smiles": "COC(=O)CCCCC(=O)OC", "Potency": "inactive"}
{"smiles": "CCCCCNCCCCC", "Potency": "36.4 µM (active)"}
{"smiles": "NC(=O)c1ncn([C@@H]2O[C@H](CO)[C@@H](O)[C@H]2O)n1", "Potency": "inactive"}
{"smiles": "CC/C(C)=N/O", "Potency": "inactive"}
{"smiles": "CC(=O)C(C)C", "Potency": "inactive"}
{"smiles": "C=C(C)CC(C)(C)C", "Potency": "inactive"}
{"smiles": "C1CCCNCC1", "Potency": "inactive"}
{"smiles": "Cc1nnc(NS(=O)(=O)c2ccc(N)cc2)s1", "Potency": "inactive"}
{"smiles": "Cc1ccncc1", "Potency": "inactive"}
{"smiles": "CC(=O)OC(C)(C)C1CC=C(C)CC1", "note": "(stereo not given)", "Potency": "inactive"}
{"smiles": "CCCCCCCCC(=O)O", "Potency": "34.4 µM (active) and inactive"}
{"smiles": "NC(N)=S", "Potency": "inactive"}
{"smiles": "Nc1cccc(C(F)(F)F)c1", "Potency": "inactive"}
{"smiles": "N#CCC(=O)O", "Potency": "inactive"}
{"smiles": "O=C1CCCCCCCCCCC1", "Potency": "inactive"}
{"smiles": "CCCCCCCCO", "Potency": "inactive"}
{"smiles": "Cc1ccccc1Cl", "Potency": "inactive"}
{"smiles": "CCOC(=O)CC(=O)OCC", "Potency": "inactive"}
{"smiles": "O=C1O[C@H]([C@H](O)CO)C(O)=C1O", "Potency": "inactive"}
{"smiles": "Cc1ccccc1C=O", "Potency": "inactive"}
{"smiles": "CCCCCCCCCCCCCC(=O)O", "Potency": "inactive"}
{"smiles": "Nc1nc(N)c2nc(-c3ccccc3)c(N)nc2n1", "Potency": "64 µM (active) and inactive"}
{"smiles": "CC(=O)Nc1ccc(CC(=O)O)cc1", "Potency": "inactive"}
{"smiles": "O=C(Cl)c1ccc(C(=O)Cl)cc1", "Potency": "inactive"}
{"smiles": "Cc1cc(C)cc(O)c1", "Potency": "inactive"}
{"smiles": "O=[N+]([O-])c1cc(C(F)(F)F)ccc1Cl", "Potency": "inactive"}
{"smiles": "COc1ccc(N)c(OC)c1", "Potency": "1.53 µM (active) and 17.8 µM (active)"}
{"smiles": "OCC(O)CS", "note": "(stereo not given)", "Potency": "inactive"}
{"smiles": "Cc1ccc([N+](=O)[O-])cc1N", "Potency": "35.5 µM (active) and 39.9 µM (active)"}
